Experimental data reported in PubChem BioAssay (EPA / NIEHS).
Active and inactive are the calls of the source. The calls were made as follows: active = hit-call score of the fitted dose curve at least 0.9, where 1 is the maximum; inactive = score below 0.9.

Read-out: Collagen I, COL1A1 (gene 1277)
Test: BSK_MyoF_CollagenI: BioMAP Diversity Plus: MyoF Assay for Collagen I Biomarker Activity (AID 2284238)
Details: primary human lung fibroblasts
Description: BSK_MyoF is a cell-based, multiplexed-readout assay that uses lung fibroblasts, […], with measurements taken at 24 hours after chemical dosing in a microplate: 96-well plate.BSK_MyoF_CollagenI is an assay component measured in the BSK_MyoF assay. It measures Collagen I antibody related to regulation of gene expression using ELISA technology.Data from the assay component BSK_MyoF_CollagenI was analyzed at the endpoint, BSK_MyoF_CollagenI, in the positive analysis fitting direction relative to DMSO as the negative control and baseline of activity. Using a type of binding reporter, gain or loss-of-signal activity can be used to understand protein changes. To generalize the intended target to other relatable targets, this assay endpoint is annotated to the 'cell adhesion molecules' intended target family, where the subfamily is 'collagen'.
The levels of cell surface (or secreted, indicated by the prefix "s") biomarker endpoints were measured by ELISA. Overt cytotoxicity to cells in confluent adherent cultures (all systems other than the BT system) was assessed by measuring total protein levels using sulforhodamine B (SRB) staining in parallel cultures at the time of biomarker measurements, indicated as SRB endpoints. For proliferation assays for adherent cell types, individual cell types are cultured at sub-confluence and relative cell numbers quantified by SRB staining at time points optimized for each system (48 h: 3C and CASM3C systems; 72 h: BT and HDF3CGF systems; 96 h: SAg system). SRB was performed by staining cells with 0.1% SRB after fixation with 10% TCA and reading wells at 560 nm.Viability and proliferation of PBMC (T cells) was quantified by Alamar Blue reduction for the SAg and BT systems. For PBMC viability (referred to as PBMC Cytotoxicity within the assay endpoint names), cells were plated (75,000/well in a 96-well plate) and then chemical samples added for 1 h before addition of activators, SEB and TSST-1 (20 ng/mL final concentration each). Cells were incubated for 90 h. Then, Alamar Blue (20 uL/well) (Invitrogen, Cat DAL1100) was added for 6 h, and the plates were read with a fluorescence microplate reader at 546/580 nm (excitation/emission). For PBMC proliferation, cells were plated and activated as above but incubated for only 16 h prior to addition of Alamar Blue. Plates were read after 6 h.

Structure (SMILES)	outcome	AC50
CCCCCCCCCCCCCCCCCC(=O)OCC(CC)CCCC (stereo not drawn)	inactive	
CCCCC/C=C/C=C/C=O		32.4 µM (active)
CCCCCCCCCC=O	inactive	
Nc1cc([N+](=O)[O-])ccc1Cl	inactive	
C#C[C@]1(O)CC[C@H]2[C@@H]3CCC4=Cc5oncc5C[C@]4(C)[C@H]3CC[C@@]21C	inactive	
CCc1c(C)cc(N)c(CC)c1N	inactive	
N#Cc1ccc(CC(=NNC(=O)Nc2ccc(OC(F)(F)F)cc2)c2cccc(C(F)(F)F)c2)cc1	inactive	
Cc1ccc2n[nH]nc2c1	inactive	
CC(C)Oc1ccccc1O	inactive	
BrC1CCC(Br)C(Br)CCC(Br)C(Br)CCC1Br (stereo not drawn)	inactive	
COC(=O)c1ccc(C)cc1	inactive	
CC(=O)/C=C/C1=C(C)CCCC1(C)C	inactive	
O=P(c1ccccc1)(c1ccccc1)c1ccccc1	inactive	
c1ccc2sc(SN(C3CCCCC3)C3CCCCC3)nc2c1	inactive	
CC(C)(COC(=O)c1ccccc1)COC(=O)c1ccccc1	inactive	
Cc1ccc(O)c(C(C)(C)C)c1		35.4 µM (active)
C=C(C)C(=O)O[C@H]1C[C@@H]2CC[C@@]1(C)C2(C)C		29.2 µM (active)
O=C=NC1CCC(CC2CCC(N=C=O)CC2)CC1 (stereo not drawn)	inactive	
CCCCCCCCC=O	inactive	

Structure (SMILES)	outcome	AC50
O=C1OC2(c3cc(Br)c(O)c(Br)c3Oc3c2cc(Br)c(O)c3Br)c2c(Cl)c(Cl)c(Cl)c(Cl)c21		3.89 µM (active)
CC1COc2ccccc2N1C(=O)C(Cl)Cl (stereo not drawn)		14.4 µM (active)
O=C(O)c1cn(C2CC2)c2cc(N3CCNCC3)c(F)cc2c1=O	inactive	
CC1CCC(C(C)CS)CC1S (stereo not drawn)		5.96 µM (active)
CCCCC(CC)COC(=O)/C=C\C(=O)OCC(CC)CCCC (stereo not drawn)	inactive	
O=C1CCCCCCCCCCCCCCO1		8.87 µM (active)
C=C[Si](OCC)(OCC)OCC	inactive	
Cc1ccc(Nc2ccc(O)c3c2C(=O)c2ccccc2C3=O)cc1	inactive	
CC(=O)Nc1ccccc1O	inactive	
O=C(O)c1cn(-c2ccc(F)cc2)c2cc(N3CCNCC3)c(F)cc2c1=O	inactive	
CC(C)c1ccc(C(C)C)cc1	inactive	
c1ccc2c(c1)c1cccc3ccc4cccc2c4c31	inactive	
O=[N+]([O-])c1cc(C(F)(F)F)ccc1Cl	inactive	
CCn1c2ccccc2c2cc(N)ccc21	inactive	
CNC[C@H](O)c1cccc(O)c1	inactive	
CCCCC(CC)COCCC#N (stereo not drawn)	inactive	
CN(CCOc1ccc(CC2SC(=O)NC2=O)cc1)c1ccccn1 (stereo not drawn)		0.016 µM (active)
O=C(O)C[C@H](O)C[C@H](O)/C=C/c1c(C2CC2)nc2ccccc2c1-c1ccc(F)cc1	inactive	
CC(=O)O[C@]1(C(C)=O)CC[C@H]2[C@@H]3C[C@H](C)C4=CC(=O)CC[C@]4(C)[C@H]3CC[C@@]21C	inactive	
